Laboratory results: PubChem BioAssay AID1053197 (The Scripps Research Institute Molecular Screening Center, 2014)
Among all 370,000 compounds or so, about 2,600 (0.7%) were called active.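 How the source made its calls: active means inhibition above a cutoff: mean of compounds within the control limits plus 3 SD of those (cut at about 17% in these data); inactive means the rest.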 The list comes from a sample in which actives are over-represented; it also holds similar structures and randomly drawn compounds.

Each compound was assayed against Sialate O-acetylesterase (Homo sapiens) (UniProt Q9HAT2) (assay: blockers of sialate O-acetylesterase activity-probe labeling – biochemical, fluorescence polarization, FP-Rh probe, 1536-well HTS, primary screen (AID 1053197;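 further: 0% = plate median of compound wells and 100% = probe without SIAE protein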)). Details: SIAE FP-Rh probe binding, at 9.66 µM, active compounds read high.
Sequence of Sialate O-acetylesterase (Homo sapiens) (Q9HAT2 whole entry, looked up): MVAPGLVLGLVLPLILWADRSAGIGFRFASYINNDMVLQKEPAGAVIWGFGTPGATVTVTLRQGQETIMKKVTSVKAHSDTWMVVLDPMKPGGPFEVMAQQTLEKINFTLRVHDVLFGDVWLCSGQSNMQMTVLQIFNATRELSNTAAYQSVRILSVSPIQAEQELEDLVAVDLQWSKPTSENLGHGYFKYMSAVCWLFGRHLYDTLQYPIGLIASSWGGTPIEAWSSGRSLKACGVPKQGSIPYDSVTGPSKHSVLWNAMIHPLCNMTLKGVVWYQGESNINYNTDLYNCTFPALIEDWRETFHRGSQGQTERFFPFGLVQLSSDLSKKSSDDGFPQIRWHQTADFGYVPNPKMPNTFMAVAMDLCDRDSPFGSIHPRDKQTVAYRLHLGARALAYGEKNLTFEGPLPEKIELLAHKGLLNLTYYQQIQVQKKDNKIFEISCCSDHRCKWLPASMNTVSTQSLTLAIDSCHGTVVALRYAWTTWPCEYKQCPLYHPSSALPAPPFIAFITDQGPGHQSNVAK

Structure (SMILES)	inhibition
Cc1ccc(S(=O)(=O)N2CCOCC2)cc1C(=O)Nc1ccccc1N1CCCC1	12.1% (inactive)
COCC(=O)N[C@@H]1C[C@@H]2O[C@@H](CO)CC[C@@H]2O[C@@H]1CCc1ccc(-c2ccccc2)cc1	2.31% (inactive)
O=C(Nc1ccc(Cl)cc1)c1csc([C@@H]2O[C@H](CO)[C@H](O)[C@H](O)[C@H]2O)n1	-0.06% (inactive)
Cc1ccc(NC(=O)[C@H](Cc2ccccc2)NC(=O)CC[C@H]2O[C@@H](n3ccc(=O)[nH]c3=O)[C@H](O)[C@@H]2O)cc1C	0.53% (inactive)
C=C(C)C#CC(Cc1ccccc1)NCC1CC1 (stereo not given)	4.41% (inactive)
O=C1CC[C@@]23CCCN2C(=O)CCC[C@H]3[C@H]1Cc1ccccc1	4.29% (inactive)
O=C(NCC1COc2ccccc2O1)c1ccc(NC(=O)c2cc(F)ccc2F)cc1 (stereo not given)	-1.61% (inactive)
C=CCN(Cc1ccc2c(c1)OCO2)C(C#CC1CC1)C(C)(C)C (stereo not given)	4.36% (inactive)
O=C(CSc1nc2ccccc2s1)N=Nc1c(O)[nH]c2ccccc12	-11.1% (inactive)
Clc1ccc(-n2c(SC/C=C/c3ccccc3)nnc2-c2ccco2)cc1	6.61% (inactive)
CCOC(=O)C1CCN(C(=O)C(C)(C)NC(=O)Nc2ccc(F)c(F)c2)CC1	0.69% (inactive)
O=S1(=O)c2ccc(Br)cc2OC[C@H](Cc2ccccc2)N1Cc1cn(Cc2ccccc2)nn1	3.61% (inactive)
O=C(CNS(=O)(=O)c1ccccc1F)N1CCN(c2ccccn2)CC1	2.08% (inactive)
Oc1ccccc1C1=NN(c2ccccc2)C(c2ccccc2)C1 (stereo not given)	20.5% (active)
CCCCn1c(N)c(N(CC(C)C)C(=O)CSc2ccc([N+](=O)[O-])cc2)c(=O)[nH]c1=O	17.8% (active)
CC(=O)Nc1cnc(-c2ccc(O)cc2C)cn1	1.05% (inactive)
CC(=O)Nc1ccc(/C=N/Nc2ccc(C(=O)c3c(C)cc4ccccn34)cc2[N+](=O)[O-])cc1	9.63% (inactive)
Cc1c(CN2CCCCC2)c(O)n(CCO)c(=O)c1C#N	-5.55% (inactive)
CCC(c1ccc(NC(=O)OC(C)(C)C)cc1)c1cc(OC)cc(OC)c1 (stereo not given)	-2.44% (inactive)
Cc1ccc(N2C(=O)C3N=NN(CC(=O)N4N=C(c5cccc6ccccc56)CC4c4ccccc4)C3C2=O)cc1 (stereo not given)	-11.7% (inactive)
Cc1cccc(NC(=O)C[C@H]2CC[C@H]3[C@@H](COc4ccc(NC(=O)Nc5ccccc5)cc4C(=O)N3C)O2)c1	-1.56% (inactive)
O=C(Nc1cc(F)cc(F)c1)OC1CCC12CCC(c1ccccc1)CC2 (stereo not given)	-17% (inactive)
CC(C)c1cc(C(=O)N/N=C/c2ccoc2)c(O)c(C(C)C)c1	-13.5% (inactive)
N#Cc1ccc(OC[C@@H](O)CN2CCC(C(O)(c3ccccc3)c3ccccc3)CC2)c(F)c1	-5.05% (inactive)
Cc1cc2ccccc2n1CCNC(=O)COc1ccc2ccccc2c1	27.9% (active)
O=C(CSc1ccc(-c2ccc(F)cc2)nn1)Nc1ccc2c(c1)OCCO2	9.37% (inactive)
O=C(Nc1cc(Cl)cc(Cl)c1)OCCN1CCCC12CCC(c1ccccc1)CC2 (stereo not given)	-10.1% (inactive)
COc1ccc([C@H]2OC(=O)C[C@H]2C(=O)N2CCN(c3ccccc3F)CC2)cc1OC	-5.68% (inactive)

Structure (SMILES)	inhibition
Nc1ncnc2c1ncn2[C@@H]1O[C@H](C(=O)N2CCCN(Cc3ccccc3F)CC2)[C@@H](O)[C@H]1O	-1.61% (inactive)
COC(=O)[C@H](C(C)C)N(CCc1cn(Cc2ccccc2)nn1)S(=O)(=O)c1ccc(F)cc1Br	0.91% (inactive)
O=C(CSc1nnc(COc2ccccc2)n1Cc1ccco1)c1ccc2ccccc2c1	-7.8% (inactive)
O=C(COc1ccc(Cl)cc1)NCCSc1ccccc1	0.9% (inactive)
C=CCN1C(=O)[C@H](CC(=O)N2CCN(C(=O)OCC)CC2)[C@@]2(C(=O)OCC)CCCC=C12	10.1% (inactive)
O=C(O)/C(=C/c1cccnc1)NC(=O)c1ccccc1	5.04% (inactive)
Cc1ccc(/C=N/NC(=S)NC2CCCCC2)o1	8.46% (inactive)
Cc1nc2cc(NCc3cccs3)ccc2n1C	82.8% (active)
CCCCC[C@H](C)N1C[C@@H](COCc2ccccc2)Oc2cc(N3CC[C@@H](N(C)C)C3)ccc2S1(=O)=O	23.3% (active)
O=C(CCn1nnc2ccccc2c1=O)N[C@@H](Cc1c[nH]c2ccccc12)C(=O)O	2.35% (inactive)
Cc1nc(-c2ccc(Cl)cc2)sc1C(=O)NN	17.1% (active)
Cc1ccc(C2Nc3cccc4cccc(c34)N2)cc1	29.6% (active)
COc1ccc(NC(=O)CSc2ccc(-c3ccco3)nn2)c(OC)c1	4.03% (inactive)
CCC(C)[C@@H](C(=O)OC)N(CCc1cn(Cc2ccccc2)nn1)S(=O)(=O)c1ccccc1Br (stereo not given in full)	-2.68% (inactive)
O=C(CN1CCCc2ccccc21)NCc1ccc(F)cc1	7.37% (inactive)
CCOC(=O)CC1=CC(=O)Nc2ccccc2N1	2.76% (inactive)
O=C(NCc1cccs1)C1CCCN(S(=O)(=O)c2ccc([N+](=O)[O-])cc2)C1 (stereo not given)	3.31% (inactive)
CCOC(=O)C1CSCCS(=O)(=O)N1Cc1ccc(Cl)cc1 (stereo not given)	-6.12% (inactive)
CC(=O)Nc1ccc(Nc2cc(C)nc(Nc3ccc(NC(C)=O)cc3)n2)cc1	19.1% (active)
C#CCCN([C@H](C(=O)OC)C(C)C)S(=O)(=O)c1ccc(F)cc1Br	0.24% (inactive)
Cc1ccccc1CS(=O)(=O)Cc1ccc(C(=O)Nc2ccc(Cl)cc2)o1	-4.56% (inactive)
Cc1ccc(/C=N/NC(=O)c2cc3ccccc3cc2O)o1	21.5% (active)
Nc1ncnc2c1ncn2[C@@H]1O[C@H](C(=O)N2CCSC2)[C@@H](O)[C@H]1O	1.67% (inactive)
O=S1(=O)c2c(cccc2N2CC[C@H](O)C2)O[C@@H]2CCN1C2	6.21% (inactive)
Cc1[nH]c2ccccc2c1C(=O)CSCC(=O)O	30.1% (active)
COc1ccc(-n2c(SCC(=O)Nc3ccc4c(c3)OCCO4)nnc2-c2ccc(Cl)cc2)cc1	2.64% (inactive)
COC(=O)CC1CCc2cc(C)cc(C(CC(C)C)NC(=O)[C@H](CC(C)C)NC(=O)OCc3ccccc3)c2O1 (stereo not given in full)	4.19% (inactive)
